# Reference: PubChem BioAssay (NCATS)
# Several values for one entry are separate records, joined by “and”; a condition that tells them apart may be missing. Equal values may be shown once. Unmarked numbers belong to inactive results. Inconclusive results are not listed. Entries that show only a call come without a potency. Activity calls are given as the source filed them. Unless noted, calls follow the shape of the dose curve; as a rule, active = well fitted curve in the direction sought with a large enough effect; inconclusive = small, poorly fitted or top-dose-only effect, or another doubt; inactive = no such curve, though single readings can be large; an effect the other way counts as inactive or inconclusive.
# Assays:
# [1] = S16 Schwann cell viability assay (CellTiter-Glo assay) (AID 624031);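 also: cellular ATP luminescence as a viability measure; nearly all actives have a fitted effect of over 70% in size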
# How it was run: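 This viability control uses native rat S16 Schwann cells grown in DMEM plus 10% FBS. After a 24 h compound treatment at 37 °C, CellTiter-Glo luminescence reports ATP content, scaled against DMSO-treated and cell-free wells.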
# [2] = S16 Schwann cell PMP22 intronic element firefly luciferase assay (AID 624032); also: nearly all actives have a fitted effect of over 30% in size; also: potency is read from the fitted curve at half-maximal effect
# How it was run: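 Luciferase reporter of PMP22 intronic-element expression in stably transfected S16 rat Schwann cells, read by ONE-Glo luminescence after 24 h compound exposure at 37 C. Activity scaled between DMSO (0%) and positive-control PTC124; concentration-effect curves quality-classified.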
# [3] = S16 Schwann cell PMP22 intronic element beta-lactamase assay (AID 624044; calls by dose curve; also: nearly all actives have a fitted effect of over 15% in size); conditions: S16 rat Schwann cells, PMP22 element beta-lactamase FRET, 24 h; ratio activity, negative = inhibition: at 38.3 µM (top of the series) unless noted
# How it was run: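 Rat S16 Schwann cells with beta-Lac driven by a PMP22 intronic element, compound-treated 24 h at 37 °C. LiveBLAzer FRET B/G read: 460 nm normalized to potassium clavulanate vs DMSO; 535 nm FRET as viability; concentration-effect curves classified.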
# [4] = biological target: Luciferin 4-monooxygenase (Photinus pyralis) (UniProt P08659); experiment: Biochemical firefly luciferase enzyme assay for NPC (AID 624030);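 also: purified P. pyralis luciferase at 10 nM with luciferin and ATP substrate; nearly all actives have a fitted effect of over 70% in size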
# Chain of Luciferin 4-monooxygenase (Photinus pyralis) (P08659 whole entry, looked up): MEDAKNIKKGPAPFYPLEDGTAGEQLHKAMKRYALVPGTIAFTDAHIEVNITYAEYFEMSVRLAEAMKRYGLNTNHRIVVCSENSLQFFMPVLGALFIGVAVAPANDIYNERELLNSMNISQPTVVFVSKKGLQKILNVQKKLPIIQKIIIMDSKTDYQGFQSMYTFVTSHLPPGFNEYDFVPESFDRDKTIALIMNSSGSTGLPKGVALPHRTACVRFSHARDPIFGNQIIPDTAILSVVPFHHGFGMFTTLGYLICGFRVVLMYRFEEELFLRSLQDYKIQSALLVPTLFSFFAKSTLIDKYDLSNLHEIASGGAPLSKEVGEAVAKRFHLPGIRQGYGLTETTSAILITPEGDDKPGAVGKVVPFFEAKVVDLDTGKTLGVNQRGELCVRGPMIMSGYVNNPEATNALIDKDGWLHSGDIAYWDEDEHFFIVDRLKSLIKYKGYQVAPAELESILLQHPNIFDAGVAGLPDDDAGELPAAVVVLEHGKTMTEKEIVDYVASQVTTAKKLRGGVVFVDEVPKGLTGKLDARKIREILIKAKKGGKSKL
# How it was run: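 Direct inhibition of firefly luciferase enzyme (10 nM final, 50 mM Tris Acetate) assessed by luminescence within 5 minutes. Percent activity scaled between DMSO and PTC124 positive control, with concentration-effect curves classified by fit quality and response.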
# [5] = qHTS assay for small molecule activators of the nuclear factor-kappa B (NF-kB) signaling pathway (AID 651749; active = well fitted activation curve with a large enough effect in the signal ratio; the % refers to the signal ratio); conditions: NF-kB-bla ME-180 cells, beta-lactamase FRET ratio, 16 h; hits give high values
# How it was run: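 Stably transfected ME-180 line; NF-kB response element upstream of beta-lactamase. Treatment: compound or DMSO, 16 hr. Detection: fluorescent FRET substrate.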
# [6] = qHTS assay for small molecule disruptors of the mitochondrial membrane potential - 1 hr assay (AID 651754; calls by dose curve; also: nearly all actives have a fitted effect of over 35% in size)
# How it was run: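 HepG2 cells, attached overnight at 37C, were exposed to compound or DMSO vehicle for 1 hr at 37C, 5% CO2, then stained with Mito-MPS dye for 30 min. Red aggregate versus green monomer fluorescence reports membrane potential.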
# [7] = qHTS assay for small molecule disruptors of the mitochondrial membrane potential - 5 hr assay (AID 651755; calls by dose curve; also: nearly all actives have a fitted effect of over 40% in size)
# How it was run: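 HepG2, 2,000 cells/well, overnight attach; cpd or DMSO 5 hr, 37C/5% CO2; Mito-MPS 30 min 37C; fluor 490/535 + 540/590 nm.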
# [8] = biological target: Tumor necrosis factor (Homo sapiens) (UniProt P01375); experiment: qHTS assay to identify small molecules that stimulate Tumor Necrosis Factor-alpha (TNF-alpha) secretion (AID 651757; active = well fitted curve in the direction sought with a large enough effect in the signal ratio; the % refers to the signal ratio)
# Chain of Tumor necrosis factor (Homo sapiens) (P01375 whole entry, looked up): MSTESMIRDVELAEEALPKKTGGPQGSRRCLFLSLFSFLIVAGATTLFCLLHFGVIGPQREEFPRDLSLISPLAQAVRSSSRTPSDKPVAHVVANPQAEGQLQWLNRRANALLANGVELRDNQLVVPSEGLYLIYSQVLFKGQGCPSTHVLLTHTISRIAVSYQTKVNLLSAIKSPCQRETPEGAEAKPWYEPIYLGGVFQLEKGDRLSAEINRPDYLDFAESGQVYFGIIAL
# How it was run: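 THP-1 cells were exposed to compounds for 17 hrs at 37 C, after which secreted TNF-alpha was measured by homogeneous HTRF (TR-FRET) using cryptate- and XL665-labeled anti-TNF-alpha antibodies, read after 3 hr at room temperature.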
# [9] = qHTS assay to identify small molecules that stimulate interleukin-8 (IL-8) secretion (AID 651758; active = well fitted activation curve with a large enough effect in the signal ratio; the % refers to the signal ratio)
# How it was run: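 Secreted IL-8 measured by TR-FRET sandwich (cryptate and XL665 antibodies) from THP-1 cells exposed to compound overnight (16 hrs, 37 C).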
# [10] = qHTS assay for environmental chemicals that activate the Aryl hydrocarbon Receptor (AhR) signaling pathway (AID 651777); conditions: 1A2-DRE human hepatoma cells, luciferase, 24 h; activation: hits give high values; also: nearly all actives have a fitted effect of over 15% in size
# How it was run: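 Following a 24 hr incubation with test chemicals at 37 C and 5% CO2, 1A2-DRE human hepatoma cells received One-Glo reagent; after 30 min at room temperature, luciferase output reflected CYP1A2 induction via AhR.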
# [11] = biological target: Peroxisome proliferator-activated receptor alpha (Homo sapiens) (UniProt Q07869); experiment: qHTS assay for small molecule agonists of the peroxisome proliferator-activated receptor alpha (PPARalpha) signaling pathway (AID 651778); conditions: PathHunter PPARalpha complementation, chemiluminescence, 6 h; hits give high values
# Chain of Peroxisome proliferator-activated receptor alpha (Homo sapiens) (Q07869 whole entry, looked up): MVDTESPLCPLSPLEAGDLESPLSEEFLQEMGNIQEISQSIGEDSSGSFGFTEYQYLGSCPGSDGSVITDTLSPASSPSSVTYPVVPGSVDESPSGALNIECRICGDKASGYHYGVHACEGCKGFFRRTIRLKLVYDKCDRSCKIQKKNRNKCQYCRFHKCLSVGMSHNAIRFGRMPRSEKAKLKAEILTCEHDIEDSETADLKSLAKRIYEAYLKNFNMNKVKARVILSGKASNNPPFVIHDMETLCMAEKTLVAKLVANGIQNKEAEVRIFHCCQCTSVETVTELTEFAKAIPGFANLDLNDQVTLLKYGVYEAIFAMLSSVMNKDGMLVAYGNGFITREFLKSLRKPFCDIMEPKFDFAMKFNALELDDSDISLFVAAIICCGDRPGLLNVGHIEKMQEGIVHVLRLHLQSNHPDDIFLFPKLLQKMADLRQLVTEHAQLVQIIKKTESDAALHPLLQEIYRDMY
# How it was run: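 Chemiluminescence from complemented enzyme reported PPARalpha activation in cells after 6 hr of compound treatment at 37 C. The detection reagent was incubated for 60 min at room temperature, and compounds were scored as agonists.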
# [12] = biological target: Nuclear receptor ROR-gamma (Homo sapiens) (UniProt P51449); experiment: qHTS assay for small molecule antagonists of the retinoid-related orphan receptor gamma (ROR-gamma) signaling pathway (AID 651802); also: nearly all actives have a fitted effect of over 60% in size
# Chain of Nuclear receptor ROR-gamma (Homo sapiens) (P51449 whole entry, looked up): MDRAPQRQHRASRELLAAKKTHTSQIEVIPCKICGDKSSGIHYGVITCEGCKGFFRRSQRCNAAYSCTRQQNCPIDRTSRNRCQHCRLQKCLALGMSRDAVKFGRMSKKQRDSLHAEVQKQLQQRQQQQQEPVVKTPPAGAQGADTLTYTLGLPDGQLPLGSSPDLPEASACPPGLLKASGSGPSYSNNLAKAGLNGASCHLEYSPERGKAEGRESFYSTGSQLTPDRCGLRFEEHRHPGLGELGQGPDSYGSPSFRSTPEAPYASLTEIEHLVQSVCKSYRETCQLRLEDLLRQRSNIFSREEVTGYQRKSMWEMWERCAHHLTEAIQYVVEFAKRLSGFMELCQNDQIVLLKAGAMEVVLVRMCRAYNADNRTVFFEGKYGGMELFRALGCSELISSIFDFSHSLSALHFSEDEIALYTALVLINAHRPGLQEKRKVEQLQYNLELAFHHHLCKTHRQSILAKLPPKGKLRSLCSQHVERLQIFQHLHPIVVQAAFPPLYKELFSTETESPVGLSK
# How it was run: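 CHO cells carrying TET-inducible ROR-gamma and an ROR response element–luciferase reporter were exposed to compound, then induced with doxycycline. After 16hr at 37C, luminescence was read; lower signal indicates antagonism.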
# [13] = qHTS assay for small molecule agonists of the antioxidant response element (ARE) signaling pathway (AID 651741; active = well fitted activation curve with a large enough effect in the signal ratio; the % refers to the signal ratio; also: potency is read from the fitted curve at half-maximal effect)
# How it was run: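 Seeding 2,000 ARE-bla HepG2 cells per well preceded a 5 h incubation at 37 C/5% CO2 and a 16 h compound exposure at 37 C. Beta-lactamase reporter activity was then quantified by fluorescence after 2 h with LiveBLAzer B/G FRET substrate.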
smiles,measurement,setting,value
CO/N=C(\C(=O)N[C@@H]1C(=O)N2C(C(=O)[O-])=C(C[n+]3cccc4c3CCC4)CS[C@H]12)c1csc(N)n1,Potency,[1],inactive
same,Potency,[2],inactive
O=P(O)(O)OC[C@H]1O[C@](O)(COP(=O)(O)O)[C@@H](O)[C@@H]1O,Potency,[1],inactive
same,Potency,[2],inactive
Cc1cc(-c2ccc(N=Nc3ccc4c(S(=O)(=O)O)cc(S(=O)(=O)O)c(N)c4c3O)c(C)c2)ccc1N=Nc1ccc2c(S(=O)(=O)O)cc(S(=O)(=O)O)c(N)c2c1O,Potency,[1],inactive
same,Potency,[2],8.09 µM (active)
C[N+]1(C)[C@@H]2CC(OC(=O)C(O)(c3cccs3)c3cccs3)C[C@H]1[C@@H]1O[C@@H]12 (some centres undefined),Potency,[1],inactive
same,Potency,[2],inactive
same,"ratio activity, negative = inhibition",[3],-1.55%
OCc1ccccc1,Potency,[4],inactive
same,Potency,[2],inactive
same,"ratio activity, negative = inhibition",[3],-1.75%
same,activation,[5],0.143%
same,Potency,[6],inactive
same,Potency,[7],inactive
same,Potency,[8],inactive
same,Potency,[9],inactive
same,activation,[10],0.173%
same,max response,[11],2.92%
same,Potency,[12],inactive
c1ccc2c(c1)Sc1ccccc1N2CCN1CCCC1,Potency,[4],inactive
same,"ratio activity, negative = inhibition",[3],-1.68%
CC(C)(C)CC(C)(C)c1cc(Cc2cc(C(C)(C)CC(C)(C)C)cc(-n3nc4ccccc4n3)c2O)c(O)c(-n2nc3ccccc3n2)c1,Potency,[1],inactive
same,Potency,[2],inactive
Cc1ccc(S(=O)(=O)O)cc1C,Potency,[4],inactive
same,Potency,[2],inactive
same,Potency,[6],inactive
same,Potency,[7],inactive
same,Potency,[8],inactive
same,Potency,[9],inactive
same,activation,[10],-1.47%
same,max response,[11],-6.39%
COc1ccc2c(c1)OC(C)(C)C(c1ccccc1)C2c1ccc(OCCN2CCCC2)cc1 (centres undefined),Potency,[4],inactive
same,"ratio activity, negative = inhibition",[3],-10.8%
OCC(O)CO,Potency,[4],inactive
same,Potency,[2],inactive
same,"ratio activity, negative = inhibition",[3],2.96%
same,activation,[5],0.141% and 0.577%
same,Potency,[6],inactive
same,Potency,[7],inactive
same,Potency,[8],inactive
same,activation,[10],-0.636% and 0.226%
same,max response,[11],-3.36% and -0.557%
same,Potency,[12],inactive
C[C@H](CCC(=O)O)[C@H]1CC[C@H]2[C@@H]3CC[C@@H]4C[C@H](O)CC[C@]4(C)[C@H]3C[C@H](O)[C@]12C,Potency,[4],inactive
same,Potency,[2],inactive
same,Potency,[13],66.8 µM (active)
same,activation,[5],0.346%
same,Potency,[6],inactive
same,Potency,[7],inactive
same,Potency,[8],inactive
same,activation,[10],-0.635%
same,max response,[11],-0.194%
CCOc1cc(-c2nccc3cc(OC)c(OC)cc23)cc(OCC)c1OCC,Potency,[4],inactive
same,"ratio activity, negative = inhibition",[3],-11.1%
CC(CN(C)C)CN1c2ccccc2Sc2ccc(C(F)(F)F)cc21 (centres undefined),Potency,[4],inactive
same,"ratio activity, negative = inhibition",[3],-9.58%
O=C1N=C2SCCN2C(=O)C1Cc1ccc(Cl)cc1 (centres undefined),Potency,[1],inactive
same,Potency,[2],inactive
same,"ratio activity, negative = inhibition",[3],0.0729%
N[C@H](CC(=O)O)C(=O)O,Potency,[1],inactive
same,Potency,[2],inactive
C[C@]12CC[C@@H]3c4ccc(OC(=O)c5ccccc5)cc4CC[C@H]3[C@@H]1CC[C@@H]2O,Potency,[1],inactive
same,Potency,[2],3.61 µM (active)
